Screening results (PubChem BioAssay)
The list is not random: actives were taken first. Their share in the collection is about 9.6%.
USP30 block: inhibitors of human USP30 deubiquitinase; Ubiquitin carboxyl-terminal hydrolase 30 (Homo sapiens), Q70CQ3; purified USP30, Ub-rhodamine cleavage fluorescence; inhibition, % at 25 µM; 5.3% of 47,000 active; AID 1645860, 2021
Target sequence (Q70CQ3 whole entry, looked up): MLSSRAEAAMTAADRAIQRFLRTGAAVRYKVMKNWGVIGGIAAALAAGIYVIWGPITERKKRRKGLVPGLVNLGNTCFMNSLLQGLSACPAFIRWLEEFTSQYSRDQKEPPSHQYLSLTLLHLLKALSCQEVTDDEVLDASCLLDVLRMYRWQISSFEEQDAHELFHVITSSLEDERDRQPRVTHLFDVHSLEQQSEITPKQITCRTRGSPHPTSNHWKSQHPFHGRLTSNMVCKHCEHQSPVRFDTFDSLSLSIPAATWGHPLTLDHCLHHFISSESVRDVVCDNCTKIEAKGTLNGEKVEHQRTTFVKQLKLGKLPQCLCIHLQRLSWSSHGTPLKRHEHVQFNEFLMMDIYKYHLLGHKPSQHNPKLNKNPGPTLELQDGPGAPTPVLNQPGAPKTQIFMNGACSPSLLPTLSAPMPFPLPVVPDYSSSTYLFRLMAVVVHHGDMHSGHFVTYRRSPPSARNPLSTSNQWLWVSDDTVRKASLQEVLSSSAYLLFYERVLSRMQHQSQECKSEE
USP17 block: inhibitors of human USP17 deubiquitinase; Ubiquitin carboxyl-terminal hydrolase 17-like protein 5 (Homo sapiens), A8MUK1; purified USP17, Ub-rhodamine cleavage fluorescence, 3 h; inhibition, % at 50 µM; 6.5% of 47,000 active
Active calls of the source: *; / = not tested or not shown. Cut-off read from the data, not from the text of the source: active = inhibition above about 30%; inactive = the rest.

SMILES	USP30 block	USP17 block
O=C(NC1CCCCCC1)c1cc(-c2cccnc2)n[nH]1	-1	-6
COc1ccc(OC)c(NC(=O)CS(=O)(=O)c2cn(CC(=O)N3CCC(C)CC3)c3ccccc23)c1	9	51*
CC1=C(c2ccccc2)S(=O)(=O)N=C1N1CCCN(C(=O)c2c(F)cccc2F)CC1	6	5
COc1ccc(-c2cc(-c3nnc(CSc4nc5ccccc5n4C)o3)c3ccccc3n2)cc1OC	0	58*
CC1CCN(c2nc(F)c3c(c2F)S(=O)(=O)CCN3Cc2ccccc2)CC1	-10	48*
O=C(C[C@@H]1CCN2C[C@@H]1CCCOc1ccccc1CN(C(=O)Nc1ccccc1)CC2=O)N1CCOCC1	79*	75*
O=C1OC(C(=O)Nc2ccccc2C(F)(F)F)Cc2ccccc21 (stereo not drawn)	8	-1
COc1cc2oc(=O)cc(CN3CCCCC3)c2cc1OC	2	45*
O=C(NCc1ccc2c(c1)OCO2)c1ccsc1	-2	-9
CC(C)c1ncc(CN2CCC(C3CC=CCN(Cc4ccc(F)cc4)C3=O)CC2)cn1 (stereo not drawn)	30	2
N#Cc1ccccc1Cn1c(=O)n(CCCCC(=O)NCc2ccco2)c(=O)c2ccccc21	-16	51*
CN(C)C(=O)C1CN(Cc2ccc3c(c2)OCO3)Cc2ccnn2C1 (stereo not drawn)	0	-12
CC1CCN(c2ccc(NC(=O)C3CCCN(c4ncccn4)C3)cc2C(N)=O)CC1 (stereo not drawn)	19	8
O=C(C1CCN(c2nc3ccc(-c4cccnc4)nc3s2)CC1)N1CCCC1	-2	-2
COc1cc(=O)[nH]c(SCC(=O)Nc2cccc(C)c2)n1	-15	-16
Cc1ccc(S(=O)(=O)N[C@@H](C(=O)N2CCC(C(=O)N[C@@H](Cc3ccc(O)cc3)C(=O)O)CC2)C(C)C)cc1	23	7
Cc1cc(NC(=O)COc2cccc(C(F)(F)F)c2)no1	13	48*
Cc1cc2c3c([nH]c2cc1S(=O)(=O)Nc1c(C)cccc1C)CCCC3=O	-114	-37
COc1ccc(-c2noc(C3(C)CCOCC3)n2)cc1	/	-3
O=C(O)/C(=C/c1ccc(Br)cc1)NC(=O)c1ccco1	/	-3
Cc1nc2cc(-c3sccc3-n3c(C)ccc3C)nn2c(C)c1Cl	-40	6
O=C(COc1ccc(Cl)cc1Cl)Nc1ccc2[nH]c(=O)[nH]c2c1	66*	35*
COCCNC(=O)CN1CCn2c1nc(-c1ccccc1)cc2=O	-44	-6
COc1ccc(CNC(=O)c2ccccc2NC(=O)c2ccccc2F)cc1	1	10
O=C(Nc1ccncc1)c1ccc[nH]c1=O	21	17
SMILES	USP30 block	USP17 block
CCNc1cc(N2CCCC(CCC(=O)NCc3ccccc3C)C2)ncn1 (stereo not drawn)	-26	-37
CCOC(=O)CSc1nc(Cc2ccccc2)nc2sc3c(c12)CC(C)(C)OC3	6	10
Cc1cc(C)cc(NC(=O)N2CCC(c3nnc(-c4ccccc4)o3)CC2)c1	35*	14
CCC1(C)Cc2c(sc3nc(SC(C)C)nc(NCCOC)c23)CO1 (stereo not drawn)	/	-9
Cc1ccc(-c2nc(NC(=O)c3c(-c4ccccc4)noc3C)sc2C)cc1Cl	-8	-5
CCOC(=O)C=C1CCN(c2ccc([N+](=O)[O-])cc2)CC1	-24	0
Cc1cc(-c2cnc(N3CCCC3)nc2C2CCN(Cc3ccccn3)CC2)on1	-16	-6
COc1cccc(NC(=O)[C@H](C)NC(=O)c2cc3c(OC)c(OC)ccc3[nH]2)c1	-24	47*
COc1ccc([C@@H]2OC(C)(C)C3CC2[C@](C)(O)[C@@H](O)C3)cc1 (stereo partly drawn)	0	-21
O=C(Cn1c(=O)[nH]c2ccccc2c1=O)N1CCN(c2ccccc2F)CC1	32*	24
Cc1cc(O)cc2oc3cc(O)cc(O)c3c(=O)c12	-8	-53
CCC(Sc1cccc(NC(=O)C2CCCCC2)c1)C(=O)Nc1cc([N+](=O)[O-])ccc1C (stereo not drawn)	-173	29
O=c1[nH]nc(CSCc2csc(C3CCCCC3)n2)[nH]1	-8	-2
Cc1ccc(-c2nc(NC(=O)c3c(F)cccc3F)sc2C)cc1Cl	23	37*
COc1ccccc1NC(=O)c1cc(S(=O)(=O)N2CCCCC2)c(C)n1C	-7	-6
CN1[C@@H](CCC(=O)N2CC[C@@H](O)C2)CNC(=O)[C@@H]2[C@H]1CCN2CC(C)(C)C	-3	-7
COc1ccc(-n2c(=O)c3ccc(C(=O)NCCc4ccccc4)cc3n(CC(=O)NCc3ccco3)c2=O)cc1	-12	60*
Cc1ccc(C(=O)N2CCC(c3nc4ccccc4cc3C(N)=O)CC2)cn1	21	2
Cc1sc(NC(=O)c2ccccc2-c2ccccc2)nc1-c1ccc2c(c1)CCN2C(=O)C1CCCCC1	27	11
O=C(NCc1cnn2ccccc12)c1ccc(Cn2ccnc2)cc1	5	4
COc1ccc(OC)c(Nc2nc(-c3ccc(Cl)cc3)c(C)s2)c1	10	5
CCOC(=O)c1cnn(-c2nc3ccccc3s2)c1N=CN(C)C	97*	70*
O=C1C2=C(Nc3ccccc3SC2c2ccccc2F)c2ccccc21 (stereo not drawn)	-86	17
CC(C)c1ccc(NC(=O)COC(=O)c2ccc3[nH]c4c(c3c2)CCCC4)cc1	-20	58*
Cc1c(C(=O)N2CCCN(S(=O)(=O)c3ccc(F)cc3)CC2)oc2ccc(F)cc12	-1	4
SMILES	USP30 block	USP17 block
COc1cc(NC(=O)Nc2ccc3nc4n(c(=O)c3c2)CCCC4)cc(OC)c1	-23	-9
CCc1ccc(NC(=O)COc2ccc(-c3nc(CC)no3)cc2)cc1	26	20
CC(Oc1ccc(Cl)cc1)C(=O)Nc1ccc2c(c1)CCC2 (stereo not drawn)	32*	25
CC(Sc1nc2ccccc2o1)C(=O)c1ccc(F)c(F)c1 (stereo not drawn)	-2	7
Cn1nnc2c(Nc3ccc4c(c3)OCCO4)ncnc21	0	2
COc1cc2nc(CN3CCN(c4ccc(O)cc4)CC3)[nH]c(=O)c2cc1OC	-48	41*
O=C(C1CCCN(S(=O)(=O)Cc2ccccc2)C1)N1CCC(Cc2ccccc2)CC1 (stereo not drawn)	31*	3
CNC(=O)CC1NC(=O)c2csc(n2)-c2ccc(-c3nc(C4=NC(C(=O)N5CCCC5C(N)=O)CO4)cs3)nc2-c2csc(n2)-c2csc(n2)C(C(O)c2ccccc2)NC(=O)CNC(=O)c2nc(sc2COC)C(C(C)C)NC(=O)c2nc1sc2C (stereo not drawn)	6	75*
CCN(CC)c1nc(F)c2c(c1F)S(=O)(=O)CCN2Cc1cccnc1	8	58*
CC(=O)Nc1cc(-c2ccccc2)nn(CC(=O)Nc2ccccc2)c1=O	15	0
CCc1ccc(-n2c(=O)c3ccccc3n(CC(=O)NC3CCCC3)c2=O)cc1	52*	62*
COc1ccccc1/C=C/C=C/C12NC(=O)CN1c1ccccc1C2(C)C (stereo not drawn)	-252	-50
Cc1nc(-c2ccc(S(=O)(=O)Nc3ccccc3Cl)cc2)co1	-16	-6
C/C=C/C=C/C(=O)c1cc(C)c(O)c(C)c1O	-9	-2
O=C(NCCc1nc(-c2ccc3c(c2)OCO3)n[nH]1)c1cccc(Br)c1	11	38*
O=C(CSc1nnc(-c2sccc2-n2cccc2)o1)c1ccc(Cl)cc1	15	33*
